Screening data deposited in PubChem by Broad Institute.
This is a sample that favours compounds with a hit; in the whole collection about 6.7% have one here.
Pf Dd2 growth: inhibitors of Plasmodium falciparum Dd2 growth; P. falciparum Dd2 growth, SYBR Green, 72 h; stronger effect = lower value; activity change, % at 10 µM; hit rate 2.3% among 94,000; AID 1159554; in the data active means activity change below about -80%; inconclusive means no clear call, values can overlap the other calls
C diff growth: inhibitors of Clostridium difficile growth; Clostridium difficile clinical isolate growth, OD600, 24 h; stronger effect = lower value; growth activity, negative = inhibition, % at 16 µg/mL (by protocol); hit rate 0.25% among 86,000;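 active means mean growth activity at or below -80% and every replicate also at or below -80%; inconclusive means mean at or below -80% but some replicate above -80%; inactive means mean growth activity above -80%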
T cruzi growth-1: blocks T. cruzi growth in NIH3T3 culture. T. cruzi beta-gal in NIH3T3, GalScreen luminescence, 90 h. inhibition, % at 8.34 µM. hit rate 5.9% among 77,000. AID 624255;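 active means mean inhibition above about 93%, with at least 55% of replicates each passing it, limit read from the data, passing the limit was not always enough; inconclusive means only one of those two conditions holds; inactive means neither condition holds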
T cruzi growth-2: blocks T. cruzi growth in NIH3T3 host cells; shares compounds with T cruzi growth-1; T. cruzi beta-gal in NIH3T3, GalScreen luminescence, 90 h; inhibition, % at 8.35 µM; hit rate 72% among 5,600; AID 651739;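 active means mean replicate inhibition above about 95% and at least 55% of replicates individually reaching it, limit read from the data; inconclusive means only one of the two criteria is met; inactive means neither criterion is met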
T cruzi growth-3: blocks T. cruzi growth in NIH3T3 host cells. inhibition, % at 2.09 µM. T. cruzi beta-gal in NIH3T3, GalScreen luminescence, 90 h. shares compounds with T cruzi growth-1. AID 651740. hit rate 21% among 5,600;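 active means mean inhibition above about 95%, with at least 55% of replicates also reaching it, limit read from the data; inconclusive means meets just one of the two conditions; inactive means meets neither condition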
3T3 cytotox: cytotoxicity in mouse NIH/3T3 fibroblasts; shares compounds with T cruzi growth-1; NIH/3T3 viability, CellTiter-Glo ATP luminescence, 90 h; cytotoxicity (signal decrease), % at 8.35 µM; hit rate 14% among 5,600; AID 651742;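 active means mean signal decrease across replicates above about 35% based on untreated-well scatter, with enough replicates individually passing, limit read from the data; inconclusive means no rule stated though some were filed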
NIH3T3 tox 2: NIH/3T3 (mouse) viability loss. AID 651744. inhibition, % at 24.9 µM. NIH/3T3 viability, CellTiter-Glo ATP luminescence, 90 h. shares compounds with T cruzi growth-1. hit rate 56% among 5,600;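 active means mean loss of cell viability signal at or above a set limit, and enough replicates individually reaching it; inconclusive means meets only the mean limit or only the replicate share; inactive means meets neither condition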
Hits are given with their value; 0 = inactive; ? = inconclusive; - = no result given.

SMILES | Pf Dd2 growth | C diff growth | T cruzi growth-1 | T cruzi growth-2 | T cruzi growth-3 | 3T3 cytotox | NIH3T3 tox 2
C[C@H](CO)N1C[C@H](C)[C@@H](CN(C)S(=O)(=O)c2ccccc2F)Oc2cc(-c3ccncc3)ccc2S1(=O)=O | 0 | 0 | - | - | - | - | -
Cc1ccccc1-c1cnc2c(c1)C(=O)N([C@H](C)CO)C[C@@H](C)[C@@H](CN(C)C(=O)CN(C)C)O2 | 0 | 0 | 0 | - | - | - | -
Cn1cnc(CCNC(=O)C[C@@H]2CC[C@H]3[C@@H](COC[C@@H](O)CN3C(=O)Nc3ccc(C(F)(F)F)cc3)O2)c1 | 0 | 0 | 107 | 0 | 0 | 0 | 0
CCc1cnc(N2[C@@H](C#N)[C@H](c3ccc(C#CCC4CCCC4)cc3)[C@@H]2CO)s1 | 0 | 0 | 105 | 108 | ? | 0 | 0
CC(C)CC#Cc1ccc2c(c1)O[C@@H](CN(C)Cc1cncnc1)[C@H](C)CN([C@H](C)CO)S2(=O)=O | 0 | 0 | 0 | - | - | - | -
C[C@H](CO)N1C[C@H](C)[C@H](CN(C)S(=O)(=O)c2ccc(C#N)cc2)Oc2ncc(C#Cc3cccc(F)c3)cc2C1=O | 0 | 0 | 0 | - | - | - | -
C[C@H](CO)N1C[C@H](C)[C@@H](CN(C)C(=O)Nc2ccc(C(F)(F)F)cc2)Oc2ccc(NC(=O)Nc3cccc4ccccc34)cc2C1=O | 0 | 0 | 0 | - | - | - | -
COc1ccc(CN(C)C[C@H]2OCCCC[C@@H](C)Oc3ccc(NC(=O)C4CCCCC4)cc3C(=O)N([C@@H](C)CO)C[C@H]2C)cc1 | 0 | - | 105.4 | 0 | 0 | 0 | 76.2
C[C@H](CO)N1C[C@H](C)[C@@H](CN(C)Cc2ccc(Cl)c(Cl)c2)Oc2ccc(N(C)C)cc2CC1=O | 0 | 0 | 108 | 107 | 0 | 0 | 103
C[C@H]1CN([C@@H](C)CO)S(=O)(=O)c2ccc(/C=C/c3ccccc3)cc2O[C@H]1CN(C)C(=O)NC1CCCCC1 | 0 | 0 | 128 | 101 | 0 | 0 | 49
O=C(C[C@@H]1CC[C@@H]2[C@H](COC[C@H](O)CN2C(=O)Cc2ccccc2)O1)NC1CCCC1 | 0 | 0 | 0 | - | - | - | -
C[C@H](CO)N1C[C@H](C)[C@H](CN(C)S(=O)(=O)c2ccc(Cl)cc2)OCCCC[C@H](C)Oc2ccc(NC(=O)Nc3ccccc3)cc2C1=O | 0 | - | 0 | - | - | - | -
CO[C@H]1CN(C)C(=O)c2cc(NC(=O)C3CCC3)ccc2OC[C@H](C)N(Cc2cccnc2)C[C@H]1C | 0 | - | 0 | - | - | - | -
C[C@H](CO)N1C[C@H](C)[C@@H](CN(C)C(=O)Cc2ccccc2)OCCCC[C@H](C)Oc2ccc(NC(=O)CCC(F)(F)F)cc2C1=O | 0 | 0 | 0 | - | - | - | -
CCCNC(=O)[C@@H]1[C@@H](CO)[C@@H]2Cn3c(ccc(-c4cccc(F)c4)c3=O)[C@H]1N2CCC | 0 | 0 | 0 | - | - | - | -
CC(C)NC(=O)Nc1ccc2c(c1)CC(=O)N([C@@H](C)CO)C[C@@H](C)[C@H](CN(C)C(=O)Nc1ccccc1)O2 | 0 | 0 | 0 | - | - | - | -
COc1cccc(S(=O)(=O)N(C)C[C@@H]2Oc3ncc(C#Cc4cccc(F)c4)cc3C(=O)N([C@H](C)CO)C[C@@H]2C)c1 | 0 | 0 | 110 | 102 | 0 | 0 | 33
COc1ccc(C#Cc2cnc3c(c2)C(=O)N([C@H](C)CO)C[C@H](C)[C@H](CN(C)Cc2cccc(C(F)(F)F)c2)O3)cc1OC | 0 | 0 | 127 | 107 | 0 | 0 | 0
Cc1ccc(S(=O)(=O)Nc2ccc3c(c2)C(=O)N([C@@H](C)CO)C[C@@H](C)[C@@H](CN(C)C)O3)cc1 | 0 | 0 | - | - | - | - | -
COc1ccc(C#Cc2ccc([C@@H]3[C@@H](CO)N4CCCCN(S(=O)(=O)c5ccccc5)C[C@@H]34)cc2)cc1 | 0 | 0 | 0 | - | - | - | -
CO[C@H](CN(C)S(=O)(=O)c1cccc(Cl)c1)[C@@H](C)CN([C@@H](C)CO)S(=O)(=O)c1ccc(Cl)cc1 | 0 | - | 0 | - | - | - | -
CC1C=NC(S(=O)(=O)N2CC[C@@H]3[C@H]2c2cc(-c4cccc(F)c4)ccc2N(C)[C@H]3CO)=N1 (stereo partly specified) | 0 | 0 | ? | 105 | 0 | 0 | 0
COCC#Cc1ccc2c(c1)O[C@@H](CN(C)C(=O)NC(C)C)[C@H](C)CN([C@@H](C)CO)S2(=O)=O | - | 0 | 0 | - | - | - | -
C[C@@H]1CN([C@H](C)CO)C(=O)Cc2cc(NC(=O)CCCCCC(=O)Nc3ccccc3N)ccc2O[C@@H]1CN(C)C(=O)NC1CCCCC1 | 0 | 0 | 0 | - | - | - | -
CC(C)CC#Cc1ccc2c(c1)O[C@@H](CN(C)C(=O)c1ccccc1)[C@H](C)CN([C@H](C)CO)S2(=O)=O | 0 | 0 | - | - | - | - | -
SMILES | Pf Dd2 growth | C diff growth | T cruzi growth-1 | T cruzi growth-2 | T cruzi growth-3 | 3T3 cytotox | NIH3T3 tox 2
C/C=C/c1ccc(C2[C@H]3CNC[C@@H]2N3S(=O)(=O)Cc2ccccc2)cc1 (stereo partly specified) | 0 | 0 | - | - | - | - | -
CCc1cnc(N2[C@H](CO)[C@@H](c3ccc(C4=CCCC4)cc3)[C@@H]2C#N)s1 | 0 | 0 | 0 | - | - | - | -
CO[C@H](CN(C)S(=O)(=O)c1ccc(F)cc1)[C@H](C)CN([C@@H](C)CO)S(=O)(=O)c1cccc(Cl)c1 | 0 | - | 0 | - | - | - | -
C[C@H](CO)N1C[C@H](C)[C@H](CN(C)C)Oc2cc(-c3cccnc3)ccc2S1(=O)=O | 0 | 0 | 0 | - | - | - | -
CO[C@@H]1CN(C)C(=O)c2ccc(NC(=O)C3CCC3)cc2OC[C@@H](C)N(CC2CCCCC2)C[C@@H]1C | 0 | - | 0 | - | - | - | -
C[C@@H]1CCCCO[C@H](CN(C)C(=O)NC2CCCCC2)[C@H](C)CN([C@@H](C)CO)C(=O)c2cc(NC(=O)Nc3ccc(C(F)(F)F)cc3)ccc2O1 | 0 | 0 | 0 | - | - | - | -
C[C@H](CO)N1C[C@H](C)[C@H](CN(C)Cc2ccc(Cl)c(Cl)c2)Oc2c(NC(=O)Nc3ccc(F)cc3)cccc2C1=O | 0 | - | 0 | - | - | - | -
CO[C@H](CN(C)S(=O)(=O)c1cccc(Cl)c1)[C@@H](C)CN([C@H](C)CO)S(=O)(=O)c1cccc(Cl)c1 | 0 | - | 118 | 0 | 0 | 0 | 69
COc1cccc(NC(=O)N2CC3(C2)[C@@H](c2ccccc2)[C@@H](CO)N3C(=O)C2CC2)c1 | 0 | 0 | - | - | - | - | -
Cc1noc(C)c1S(=O)(=O)Nc1cccc2c1O[C@H](CN(C)Cc1ccc(C(=O)Nc3ccccc3N)cc1)[C@H](C)CN([C@@H](C)CO)C2=O | 0 | - | ? | 101 | 0 | 0 | 36
